Assay outcomes (PubChem BioAssay)
Tg IFNy HTS = T. gondii growth inhibition with IFN-gamma, primary screen, cell-based; 3.8% of 69,000 active; Toxoplasma gondii growth in IFN-gamma-treated host cells; active compounds read low; activity change, negative = inhibition, % (concentration not given with the values); in the data active = activity change below about -70%, passing the limit was not always enough;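 note: host cells are HeLa cells infected with Toxoplasma gondii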
Active calls of the source: *. This is one part of a sample in which hits are shown more often than they occur.

Screening O=C(NCc1ccc(F)cc1)c1c(O)c2cccnc2n(Cc2ccccc2)c1=O returned Tg IFNy HTS -99*.
Screening CCC1CN(Cc2ccc(Cl)cc2F)CCN1C(C)C (stereo unspecified) returned Tg IFNy HTS 11.
For CCOC1CC2(CCN(CC(=O)O)CC2)c2cc(OC)ccc21 (stereo unspecified) the results were Tg IFNy HTS 3.
`CC12CC[C@H]3[C@@H](CCC4(O)C[C@H](O)CCC34/C=N/NC(=O)Cc3ccccc3)C1(O)CCC2C1=CC(=O)OC1` (stereo partly specified) gave Tg IFNy HTS -10.
For O=C(NC1CCCC1)c1cc2cccnc2n(Cc2ccc(Cl)cc2)c1=O the results were Tg IFNy HTS 74.
Screening CC(=O)N1CCCCC12CCNC2 (stereo unspecified) returned Tg IFNy HTS -2.
`O=C(Nc1cc(F)ccc1F)c1c(O)c2cccnc2n(Cc2ccccc2)c1=O` gave Tg IFNy HTS 164.
Screening O=C1C2(c3ccccc3)CN3CCN(C2)CC1(c1ccccc1)C3 returned Tg IFNy HTS -4.
For CC1COC2(CCCN(Cc3csnn3)C2)C1 (stereo unspecified) the results were Tg IFNy HTS 4.
For CC(C)=CCCC1(C)C=Cc2c(O)c3c(c(CC=C(C)C)c2O1)OC12C(=CC4CC1C(C)(C)OC2(CC=C(C)C(=O)O)C4=O)C3=O (stereo unspecified) the results were Tg IFNy HTS -69.
Screening Cc1ccnc(CC(C)N(C)Cc2cc(=O)n3c4c(cccc24)CCC3)c1 (stereo unspecified) returned Tg IFNy HTS 5.
For O=C(NCc1ccc(Cl)cc1)c1cc2cccnc2n(Cc2ccccc2F)c1=O the results were Tg IFNy HTS 108.
Screening Cc1ccc(NC(=O)c2cc3cccnc3n(Cc3ccccc3F)c2=O)cc1F returned Tg IFNy HTS 49.
Screening Cc1ccc(CNC(=O)c2cc3cccnc3n(Cc3ccc(Cl)cc3)c2=O)cc1 returned Tg IFNy HTS 30.
`COc1ccc(CNC(=O)c2cc3cccnc3n(Cc3ccccc3)c2=O)cc1` gave Tg IFNy HTS -74*.
Screening Cc1cccc(CN2C(=O)C[C@H]3[C@H]2CCN3Cc2cccs2)n1 returned Tg IFNy HTS -93*.
`CC(C)N(C)Cc1cncc2c1CCN(c1ccccn1)C2` gave Tg IFNy HTS -3.
COc1cccc(C(=O)Nc2ccc(Br)cc2C(=O)c2ccccc2Cl)c1 was read as Tg IFNy HTS 57.
Screening COC(=O)C[C@@](O)(CCC(C)(C)O)C(=O)O[C@@H]1C(OC)=C[C@]23CCCN2CCc2cc4c(cc2[C@@H]13)OCO4 returned Tg IFNy HTS -84*.
Screening Cc1cccc(-c2ncc(CN3C[C@H]4CC[C@H]3C4)cn2)c1 returned Tg IFNy HTS 9.
For Cn1cc(CN2CCC3(CC2)C(=O)Nc2ccccc23)cn1 the results were Tg IFNy HTS -6.
`O=C(NCc1ccccc1Cl)c1c(O)c2cccnc2n(Cc2ccccc2)c1=O` gave Tg IFNy HTS -108*.
For O=c1[nH]c2ccc(Cl)cc2c(N[C@@H]2CN3CCC2CC3)c1-c1nc2ccccc2[nH]1 the results were Tg IFNy HTS -76*.
Screening COc1ccc(C)cc1NC(=O)c1c(O)c2cccnc2n(Cc2ccccc2)c1=O returned Tg IFNy HTS 45.
COCc1cncc2c1CCN(S(=O)(=O)c1cn(C)cn1)C2 was read as Tg IFNy HTS -17.
Cc1nccc([C@H]2C[C@@H]3CCN(Cc4cnn(C)c4)C[C@@H]3O2)n1 was read as Tg IFNy HTS 35.
Screening Cn1ccc(CN2CCCC3(CC(Oc4cccnc4)CO3)C2)n1 (stereo unspecified) returned Tg IFNy HTS inactive.
`CN1CCN2CCN(C(=O)c3cc(=O)n(C)c(=O)n3C)CC2C1=O` (stereo unspecified) gave Tg IFNy HTS 40.
`COc1ccccc1CNC(=O)c1cc2cccnc2n(Cc2ccc(F)cc2)c1=O` gave Tg IFNy HTS 92.
Screening O=C(Nc1ccc(Oc2ccccc2)cc1)c1cc2cccnc2n(Cc2ccccc2F)c1=O returned Tg IFNy HTS 44.
Screening O=C(Nc1ccccc1)c1cc2cccnc2n(Cc2ccc(F)cc2)c1=O returned Tg IFNy HTS 78.
`Cc1cc(NC(=O)c2cc3cccnc3n(Cc3ccccc3)c2=O)no1` gave Tg IFNy HTS 93.
For CN(C)C(=O)CN1CCC2C1CC(=O)N2Cc1cccnc1 (stereo unspecified) the results were Tg IFNy HTS 6.
Screening CCCCOC(=O)c1ccc(NC(=O)c2cc3cccnc3n(Cc3ccccc3)c2=O)cc1 returned Tg IFNy HTS -42.
c1cn(CC2CCC3NCCOC23)cn1 (stereo unspecified) was read as Tg IFNy HTS -23.
`O=C(NCc1cc(F)cc(F)c1)c1c(O)c2cccnc2n(Cc2ccccc2)c1=O` gave Tg IFNy HTS -103*.
Screening Cc1cccc(CN2CCC3(CC(C(=O)N(C)C(C)C)=NO3)C2)n1 (stereo unspecified) returned Tg IFNy HTS 0.
Cc1ccc(NC(=O)c2c(O)c3cccnc3n(Cc3ccccc3)c2=O)c(F)c1 was read as Tg IFNy HTS 138.
For C/C=C(\C)C(=O)N[C@@H](c1ccccc1)[C@@H](O)C(=O)O[C@H]1C[C@@]2(O)[C@@H](OC(=O)c3ccccc3)[C@@H]3[C@]4(OC(C)=O)CO[C@@H]4C[C@H](O)[C@@]3(C)C(=O)[C@H](OC(C)=O)C(=C1C)C2(C)C the results were Tg IFNy HTS -89*.
Cc1cc(C(=O)N2CCN(C)C3(CCN(C)CC3)C2)nc(C)n1 was read as Tg IFNy HTS 11.
For Cc1ccnc(CC(C)N(C)Cc2ccc(CN(C)S(C)(=O)=O)o2)c1 (stereo unspecified) the results were Tg IFNy HTS -28.
O=C(NCc1ccccc1)[C@H]1C[C@H]2CNC[C@H]1O2 was read as Tg IFNy HTS 30.
O=C(Nc1ccc(F)cc1F)c1cc2cccnc2n(Cc2ccc(Cl)cc2)c1=O was read as Tg IFNy HTS 94.
For CCc1nc(C)cc(NCCC23CCCN2CCC3)n1 the results were Tg IFNy HTS -3.
